# Screening data deposited in PubChem by several laboratories.
# An excerpt weighted towards active compounds, which were near 3.5% of everything screened.
# FadD28 FP inh = M. tuberculosis FadD28 bisubstrate binding inhibition; AID 588549; FadD28 bisubstrate probe binding, fluorescence polarization; hit rate 0.22% among 360,000; inhibition, % at 12.5 µM; in the data active = inhibition above about 8.5%, passing the limit was not always enough
# GDH-TPI counter = inhibits GDH-TPI coupling enzymes, artifact for Mtb FBA screen; GDH-TPI coupled enzyme counterscreen, NADH absorbance; inhibition, % at 4.8 µM; hit rate 1.2% among 360,000; AID 588335; in the data active = inhibition above about 30%;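 note: 0% = DMSO wells and 100% = wells lacking the enzyme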
# UGM FP inh = inhibitors of M. tuberculosis UDP-galactopyranose mutase; P9WIQ1; purified UGM, fluorescence polarization probe displacement; inhibition, % at 10 µM; hit rate 0.06% among 320,000; AID 504406; in the data active = inhibition above about 10%, passing the limit was not always enough
# Rv3671c protease = Rv3671c (M. tuberculosis) protease inhibition; P9WHR9; inhibition, % at 5.96 µM; hit rate 0.048% among 320,000; AID 2606; in the data active = inhibition above about 38%;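 note: extracellular domain of Rv3671c used as enzyme; 0% = enzyme with DMSO and 100% = no enzyme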
# Mtb hypoxia inh = inhibitors of hypoxia-regulated fluorescent reporter in Mycobacterium tuberculosis. M. tuberculosis hypoxia-regulated fluorescent reporter, fluorescence. fluorescence inhibition, % (concentration not given with the values). hit rate 0.1% among 300,000; in the data active = fluorescence inhibition mostly above about 23%, no sharp cut-off; inactive = mostly below about 17%
# FBA Mtb inh = Mtb fructose-bisphosphate aldolase inhibition; purified M. tuberculosis FBA, fluorescence read-out; inhibition, % at 1 µM; hit rate 2.3% among 360,000; in the data active = inhibition above about 27%;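 note: 0% = vehicle and 100% = reference inhibitor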
# Target sequence (P9WQA3 whole entry, looked up): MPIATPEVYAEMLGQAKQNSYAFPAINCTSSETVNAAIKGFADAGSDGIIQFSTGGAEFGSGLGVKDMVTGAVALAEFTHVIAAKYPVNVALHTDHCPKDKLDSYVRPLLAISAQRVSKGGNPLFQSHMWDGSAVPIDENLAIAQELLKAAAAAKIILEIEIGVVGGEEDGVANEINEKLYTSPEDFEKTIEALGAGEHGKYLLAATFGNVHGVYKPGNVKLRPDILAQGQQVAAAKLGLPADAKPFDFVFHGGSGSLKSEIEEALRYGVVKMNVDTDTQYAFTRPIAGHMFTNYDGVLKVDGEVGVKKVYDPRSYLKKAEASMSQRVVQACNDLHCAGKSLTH
# The depositor's hits bear a star; . = no result shown; + = active, no number.
SMILES,FadD28 FP inh,GDH-TPI counter,UGM FP inh,Rv3671c protease,Mtb hypoxia inh,FBA Mtb inh
Cc1ccccc1S(=O)(=O)Nc1nc2ccccc2nc1N1CCc2ccccc2C1,-1,10,1,-18,7,11
COc1cccc(Oc2ccc(OC)cc2C(=O)O)c1,0,-1,4,11,13,-1
COc1ccc(NN=C(C#N)C(=N)N2CCCCC2)cc1,.,.,.,.,4,.
O=C(O)c1ccccc1C(=O)NCc1ccc(F)cc1,0,4,2,-8,15,1
COCCNC(=O)[C@H]1N2C(=O)c3c(ccc(OC)c3OC)C2SC1(C)C (some centres not stated),-5,-4,-1,-4,4,3
Nc1nc(NCc2ccccc2)nc(NCCO)c1[N+](=O)[O-],0,32*,-1,-1,-1,-5
COc1ccccc1C(=O)NN=C(C)CC(=O)Nc1ccc2c(c1)OCCO2,.,.,.,.,1,.
COC(=O)c1cccc(Cn2c(Cl)c(C=NNC(=O)c3ccco3)sc2=O)c1,.,.,.,.,8,.
Cc1nc(Cl)cc(NN=Cc2ccccc2)n1,.,.,.,.,9,.
CC1Cc2cc(/C(O)=C3/C(=O)C(=O)N(CCCn4ccnc4)C3c3ccc([N+](=O)[O-])cc3)ccc2O1 (configuration not stated),-2,13,.,.,.,2
CC1(C)Cc2c(c(-c3ccccc3Cl)[nH]c(=O)c2C#N)CO1,-2,17,-1,5,.,9
C=CCNC(=O)c1cc2c(=O)n3ccccc3nc2s1,-2,12,-2,5,-1,+
CCc1ccc(-n2c(O)c(C=NN3CCCCC3c3cccnc3)c(=O)[nH]c2=O)cc1 (configuration not stated),.,.,.,.,8,.
CC1Oc2ccccc2C=C1/C=N/NC(=O)[C@@H](C)NC(=O)OC(C)(C)C (some centres not stated),-1,38*,0,0,.,17
CC(C)NC(=O)NC(=O)COC(=O)/C=C/c1ccc2c(c1)OCO2,1,7,4,-2,1,9
CCOCCCNC(=S)NCCCNc1nc2ccc(C)cc2cc1C#N,.,.,-3,-3,.,.
COc1cccc(/C(O)=C2\C(=O)C(=O)N(c3ccccn3)C2c2cccc(OC)c2OC)c1 (configuration not stated),1,41*,0,-1,9,-5
c1ccc(Cn2ccc(-c3cnc(-c4ccccc4)s3)n2)cc1,-3,18,-2,-9,.,182*
COc1ccc(NC(=O)N(C)CC2Oc3ccc(NC(=O)c4ccncc4)cc3C(=O)N(C(C)CO)CC2C)cc1 (configuration not stated),.,.,.,.,15,.
COc1cc(/C=C2\SC(=O)N(CCNC(=O)c3c(C)noc3C)C2=O)cc(OC)c1OC,-2,31*,3,5,-1,1
CC(C)(C)c1ccc2c(c1)OC(C(=O)N/N=C\c1ccc(-c3cccc(C(=O)O)c3)o1)CO2 (configuration not stated),-1,39*,1,-80,.,9
CC1(C)CC(=O)C(C=Nn2c(C(F)(F)F)nc3ccccc3c2=O)=C(O)C1,.,.,.,.,3,.
NC(Cc1ccc([N+](=O)[O-])cc1)=NOC(=O)COc1ccc2ccccc2c1,.,.,.,.,2,.
Cc1cc(-c2ccccc2)c(C#N)c(N)n1,-1,5,0,1,.,18
C=CCn1cc(C(=O)OC)c(=O)c2cc(S(=O)(=O)N3CCC(C)CC3)ccc21,0,32*,1,-1,4,2
SMILES,FadD28 FP inh,GDH-TPI counter,UGM FP inh,Rv3671c protease,Mtb hypoxia inh,FBA Mtb inh
N#C/C(=C\c1ccc(Cl)cc1)c1nc2ncccc2[nH]1,0,39*,2,4,.,22
Cn1c(O)c(C=NC2CCCCCC2)c(=O)[nH]c1=S,0,32*,-1,-5,15,-8
COc1cc(C=NNC(=O)c2cc(C3CC3)[nH]n2)ccc1O,.,.,.,.,1,.
CC(=O)Nc1ccc(C=NNC(=O)c2cc(-c3ccco3)nc3ccccc23)cc1,.,.,.,.,18,.
CCCCNC(=O)c1cc2c(=O)n3cccc(C)c3nc2n(Cc2ccncc2)c1=N,-1,-1,2,-8,1,151*
O=C1Nc2ccccc2/C1=N\N=C\c1ccc(O)c(O)c1,3,36*,1,2,.,-8
O=C(c1cc2c(s1)-c1ccccc1OC2)N1CCCC1,0,27,0,-3,.,+
COc1cccc(C2c3[nH]c4ccccc4c3CCN2C(=O)Cn2cncn2)c1OC (configuration not stated),-1,-5,-1,0,4,-1
Cc1ccsc1C=NNC(=O)CNC(=O)c1c(F)cccc1Cl,.,.,.,.,-1,.
Cc1ccc(S(=O)(=O)c2c(C)nn(C(C)(C)C)c2OC(=O)c2ccco2)cc1,0,3,-1,2,.,189*
O=C(Nc1ccc(/C=C/c2nc3ccccc3o2)cc1)c1ccc(F)cc1,-3,33*,0,-15,3,4
CN(C)c1ccc(C(=O)N/N=C/C23CC[C@@H](O)CC2(O)CC[C@@H]2[C@@H]3CCC3(C)C(C4=CC(=O)OC4)CCC23O)cc1 (some centres not stated),0,45*,1,-2,.,1
Cc1cc(=O)oc2cc(NS(=O)(=O)c3ccc(F)cc3)ccc12,1,52*,0,5,-6,.
Cc1nc(Cl)cc(N/N=C/c2ccc(O)cc2)n1,1,35*,0,0,.,-1
CC(C(=O)CC(=O)OC(C)(C)C)C(O)c1c(F)cccc1Cl (configuration not stated),.,.,.,.,5,.
O=C(O)/C=C/C(=O)c1ccc2c(c1)CCc1ccccc1-2,-5,32*,3,-4,.,5
O=C(O)CCC(=O)N1CCN(c2ccc(C(=O)c3ccc(F)cc3)cc2)CC1,-1,38*,1,-6,.,-1
O=C(CSc1ccccc1)Nc1ccc(-c2nc3ccccc3[nH]2)cc1,-3,9,2,-18,.,0
Nc1ccc2nc(-c3ccccc3)[nH]c2c1,-2,21,2,-1,6,+
O=C1N/C(=C\c2ccc(O)cc2)C(O)=C1C=NCc1ccccc1,-2,37*,0,-12,-3,-4
CC(C)n1c(N=Cc2c[nH]c3ccccc23)nc2ccccc21,.,.,.,.,-5,.
CCCOC(=O)c1c(N)n(Cc2cccs2)c2nc3ccccc3nc12,-11,11,-1,-8,5,173*
O=C(O)c1ccc(N/N=C/c2ccc(F)c(F)c2)cc1,3,58*,2,4,.,1
CCCCCC(=O)Nc1cccc(C2=NOC3(C2)CC(C(N)=O)N(C(=O)CC)C3)c1 (configuration not stated),.,.,.,.,-13,.
N#Cc1c(-c2ccc([N+](=O)[O-])cc2)nc2n(c1=O)CCS2,0,14,0,1,2,1
Cc1cc2oc(=O)cc(CN3CCN(C/C=C/c4ccccc4)CC3)c2cc1O,-1,35*,-1,-3,.,-2
Cc1nc2c(C)cccc2cc1C(=O)N/N=C/c1ccc(N(C)C)cc1,0,51*,1,-6,.,3
COc1ccc(-c2cc(=O)[nH]c3ccccc23)cc1,-2,7,11*,-6,-5,19
